For 35 compounds, Inhibition results are on record in ChEMBL document CHEMBL1157539, “Thousands of chemical starting points for antimalarial lead identification” (Nature, 2010).

The Inhibition is the share of the control response that was lost under treatment. A higher Inhibition goes with strong suppression.

Structures are written as SMILES.

In this assay the test system is Plasmodium falciparum. Description: GSK_TCMDC: Inhibition of Plasmodium falciparum 3D7 in whole red blood cells, using parasite LDH activity as an index of growth. Test compounds present at 2uM. Format: functional.
In turn, `CCCc1cc(NC2CCN(C)CC2)nc(Nc2ccc(F)cc2)n1` displayed an Inhibition of 95%. As for `CNc1ccc(CNCc2ccc(-c3ccc(-c4nc5cccc(C)c5[nH]4)cc3)cc2)cc1.O=C(O)C(F)(F)F`, the figure is 100%.

As to `CC(C#N)Cc1ccc(-c2cnc(N)c3cc(-c4ccnc(N)n4)ccc23)cc1` (stereo not given), the Inhibition came out at 96%. Compound `CCC[C@@H]([C@@H](CC1CCCCC1)C(=O)N[C@H](C(=O)Nc1nccs1)[C@@H](C)OCc1ccccc1)N(O)C=O` showed an Inhibition of 100%. In the case of `CCN(CC)CCN(Cc1ccc(-c2ccc(C(F)(F)F)cc2)cc1)C(=O)Cn1cc(CCCc2cccc(F)c2F)c(=O)c2ccccc21.O=C(O)C(O)C(O)C(=O)O`, the Inhibition was determined as 89%. As for `Cc1cccc2c3c([nH]c12)C1(CCN(CCc2ccccc2)CC1)NC(C(=O)NCc1ccccc1)C3` (stereo not given), the figure is 86%. As for `COc1ccccc1-c1cccc(CNC2CCN(CC3Cn4c(=O)ccc5ccc(F)c3c54)CC2)c1.O=C(O)C(F)(F)F` (stereo not given), the figure is 91%. As for `CN1CCN(c2ccnc3ccc(NC(=O)Nc4ccc5c(c4)CCCC5=O)cc23)CC1`, the figure is 100%. Regarding `CC(C)NCc1ccc(-c2cccc(NC(=O)c3ccc(Cl)cc3)c2)cc1.O=C(O)C(F)(F)F`, the Inhibition turned out to be 100%. As for `COc1cccc(CNC[C@@H](O)[C@H](Cc2ccccc2)NC(=O)c2cc(N3CCCC3=O)c3[nH]cc(C(C)C)c3c2)c1`, the figure is 96%.

Turning to `CC1CCCC(NC(=O)CCOc2ccccc2)C1` (stereo not given), the Inhibition worked out at 96%. As for `COCCN(CCOC)c1ncc(-c2ccsc2)c(-c2nc(C)c(C)s2)n1`, the figure is 96%.

Take `NCc1ccc(-c2cccc(CNC3CCN(Cc4ccccc4)CC3)c2)cc1.O=C(O)C(F)(F)F`: the Inhibition came to 100%. As for `Cn1cnc(CCNC(=O)c2cccc(-c3csc(-c4nc5ccccc5[nH]4)c3)c2)c1`, the Inhibition was determined as 100%. As for `CN(c1ccccc1)S(=O)(=O)c1cccc(NC(=O)c2ccc(-n3ccnc3)c([N+](=O)[O-])c2)c1`, the figure is 83%; as for `CC(C)N(C(=O)CSc1nc2cc(Cl)ccc2c(=O)n1Cc1ccccc1)C(C)C`, 100%; as for `Oc1cccc(-c2nc3cc(C4=NC5CCCCC5N4)ccc3[nH]2)c1` (stereo not given), 94%. As for `COc1ccc(NC(=O)[C@H](CC(C)C)Nc2cc(C)nc(NCC3CCCCC3)n2)cc1.O=C(O)C(F)(F)F`, the figure is 100%; as for `COc1ccc(CCNCc2cc3c(C(C)(C)C)nn(-c4ccc(Cl)cc4)c3[nH]c2=O)cc1OC`, 100%; as for `O=C(Nc1cccc(-c2nc3ccccc3[nH]2)c1)c1ccc(-c2cccc([N+](=O)[O-])c2)o1`, 93%. The compound `O=C(NC1CCN(Cc2ccccc2)CC1)c1cc(-c2cccnc2)nc2ccc(Cl)cc12` had an Inhibition of 97%.

As to `CC[C@H]1CN2CCc3c([nH]c4ccccc34)[C@@H]2C[C@@H]1CC1c2cc(OC)c(OC)cc2CCN1C.Cl` (stereo not given in full), the Inhibition amounted to 85%. As for `COc1cc2ccccc2c(CON2C(=N)N=C(N)NC2(C)C)c1OC.Cl`, the figure is 96%; as for `O=S(=O)(c1cccc(Cl)c1F)N(CCC(O)(C(F)(F)F)C(F)(F)F)Cc1cccc(O)c1`, 100%. As for `CC(C)CCNC(=O)C1Cc2c([nH]c3cc(Br)ccc23)C2(CCN(CCc3ccccc3)CC2)N1` (stereo not given), the figure is 97%; as for `COc1ccc(C)c(Nc2ccnc(Nc3ccc(-c4cnc[nH]4)cc3)n2)c1.Cl`, 97%; as for `CN1CCC(C(=O)Nc2cccc(-c3ccc(-c4nc5ccccc5[nH]4)cc3)c2)CC1`, 82%. Consider `CCN(CC)CCNc1ccnc2[nH]c3ccc(C)cc3c12`, for which the Inhibition is 100%. As for `Cl.O=C(N[C@@H](Cc1ccccc1)[C@H](O)CNC1CCCc2ccccc21)c1cc(C2CCCC2)cc(N2CCCC2=O)c1` (stereo not given in full), the figure is 97%. `CCc1ccc2nc(-c3ccc(F)cc3)nc(SCC(=O)Nc3sc(C)c(C)c3C#N)c2c1` showed an Inhibition of 98%.

In the case of `Cc1cccc2nc(-c3ccc(-c4ccc(CN5CCC(CO)CC5)cc4)s3)[nH]c12.O=C(O)C(F)(F)F`, the Inhibition amounted to 100%. In turn, `Cc1cc(C(F)(F)F)n2nc(C3CCN(Cc4cc(C)c(O)c(C)c4)C3)cc2n1.O=C(O)CC(O)(CC(=O)O)C(=O)O` (stereo not given) returned an Inhibition of 98%. As for `CCC(=O)c1c(C)n(-c2ncnc3c2nc(C)n3-c2ccc(C)cc2C)c2ccccc12`, the figure is 96%; as for `CC(C)(C)c1ccc(S(=O)(=O)Nc2cc(Cl)ccc2Cn2ccc(N3CCNCC3)nc2=O)cc1.O=C(O)C(F)(F)F`, 95%. As to `CCc1c(C)nc2nc(Cc3cccc(F)c3)nn2c1N1CCN(c2ccccn2)CC1`, the Inhibition stood at 100%.
